This note sets out measurements from PMC12136788.

Substitutions are numbered along the chain they refer to. The full ranking holds about 24,000 sequences; the median of “enrichment r” is about 0.99, and the highest 2% start at about 3.7. The sample as a whole holds a higher share of the highest values than the screen did.

B1: chr1:93299114:93299115:+_ENSG00000122406_ENST00000370321|hu_hu|motif|central (ssRNA)
RNA: GGGAGUUCUACAGUCCGACGAUCUUGUAUCACCAAGCGUUUCCGAGCAUAAUAAUCAGUUUUACCCUCUCGUCGUCUUCGGAAUUUCACUUGGUAUCUCUUAAAGUAGGCCUUAUUCUUAACAACUUUAACAAACCCCAUCCUCAACAGAGGAUUGAGCAUCA
B2: chr3:32335226:32335227:+_ENSMUSG00000027665_ENSMUST00000108243|mus_mus|motif|central (ssRNA)
RNA: GGGAGUUCUACAGUCCGACGAUCGGCCUCUCUGAACAGUUCAUGUUUGAUGGUGACGAGUGUGGCCUCACGGAGGCAUUCGGAAGUCACUAUCAUUCCAUUGGGGAGUAAACAUUCCACUAGGAUUCGUGGGGGCAUCAAGUGCAACAGAGGAUUGAGCAUCA
B3: chr7:54825262:54825263:-_ENSG00000132432_ENST00000352861|hu_hu|hu_hu_hu_mus_False|48_78 (ssRNA)
RNA: GGGAGUUCUACAGUCCGACGAUCCUGCCGGCUGGGCUCCACAAACUGCAUUACCUGCAUGACUGCCGUUGGAUGGCGGAUUGAGAGUGCCAGGGACCGUAGCUCAGGAGAGAACCGAGCCCAACGGAACCGGAAGCUGGCAACCAACAGAGGAUUGAGCAUCA
B4: 93048056_93048176_2666_3pUTR_ENSMUSG00000020964_ENSMUST00000021347|mouse|control|control (ssRNA)
RNA: GGGAGUUCUACAGUCCGACGAUCCACUGAGAGUUGUCAUUCCGUAUGGCACUGAAACAAACAUUCACUGCAGCUCUGCCGAGAGCCGCGCAUCCCUGAAAAGGAAGGCAGCAGGUUCUAAGCAGCUUCUGGGAUUCAACACGCCAACAGAGGAUUGAGCAUCA
B5: chr17:56552419:56552420:-_ENSMUSG00000013236_ENSMUST00000086828|mus_mus|mus_mus_mus_hu_False|18_88 (ssRNA)
RNA: GGGAGUUCUACAGUCCGACGAUCAAAAAAUACACUAUUUAAAAAAAAAAGAAAAAAACGGGAUACAGUUACACUGAGAGUUUUAAAAGAAAGCUGGAUUCUGGUCCCAGCCCAGUGGCAGGCAGGGGCAGAGCGGGGAGGAGCCAACAGAGGAUUGAGCAUCA
B6: chr17:56552419:56552420:-_ENSMUSG00000013236_ENSMUST00000086828|mus_mus|mus_mus_mus_hu_False|88_98 (ssRNA)
RNA: B5 RNA with U38A, U39A, G117U, A119C, G120C, G121C, C122A, A123G, G125C, G126U
B7: chrX:165757501:165757502:-_ENSMUSG00000031352_ENSMUST00000112115|mus_mus|FALSE|FALSE (ssRNA)
RNA: GGGAGUUCUACAGUCCGACGAUCAGCAGGAGAAGAUGCUGAGGCACCCAUGGCUGGAAUCACAGGGGUCACUCCCAAUCUAAAAUACCCAGCAAAACGGGAGGCAAGGAGCGGCGAAGGGCAGGAAGCCACCAGUGUUGCCUUCAACAGAGGAUUGAGCAUCA
B8: chr17:56552419:56552420:-_ENSMUSG00000013236_ENSMUST00000086828|mus_mus|mus_mus_mus_hu_False|1_88 (ssRNA)
RNA: GGGAGUUCUACAGUCCGACGAUCAAAAAAUACACUAUUUAAAAAAAAAAGAAAAAAACGGGAUACAGUUACACUGAGAGUUUUAAAAGAAAGCUGGAUUCUGGUCCCAGCCCAGUGUCCCCAGGCUGCAGAGCGGGGCAGAGGCAACAGAGGAUUGAGCAUCA
B9: chr17:56552419:56552420:-_ENSMUSG00000013236_ENSMUST00000086828|mus_mus|mus_mus_mus_hu_False|48_88 (ssRNA)
RNA: B8 RNA with G88A, G92A, C93U, U94A, G95A, C138A, A139G, G143C
B10: chr14:92628060:92628061:+_ENSG00000165934_ENST00000298875|hu_hu|motif|central (ssRNA)
RNA: GGGAGUUCUACAGUCCGACGAUCUUGACAUCAUGUCCUUUAUACAAUGGCAUAUUGUUCAUAUAAAAGGUCUCUUAUCCGGUAAAAAUCUUGACAAAGGCAGCCUUCUAAUCCAAUGCGUCCAGUUUCCGUUCUGCGGACUGCCAACAGAGGAUUGAGCAUCA
B11: chr17:32333828:32333829:-_ENSMUSG00000024002_ENSMUST00000121285|mus_mus|FALSE|FALSE (ssRNA)
RNA: GGGAGUUCUACAGUCCGACGAUCUACAGUACAGCCACAGUCACACACUACCCACAGCGCAGUGGGAGCCGCCGCUCACUGAGGAGACGAUCACACCAUUUGGAGAUAAGCAGUGCCACUGUGUCUGAGGAGAAGAGAGUUAAACAACAGAGGAUUGAGCAUCA
B12: chr17:88387627:88387628:+_ENSMUSG00000005370_ENSMUST00000005503|mus_hu|motif|central (ssRNA)
RNA: GGGAGUUCUACAGUCCGACGAUCAAAAUCAUCUCCAAAAAAAGUCUUCGUAAUGCAAGGAUGGCGUGAUCCUUUAAGCUCGGAGAAGGGGGGGGUAUCUUCCGGCAACAGAAUUACUGGGCGACACAUAGGACCAUCACCCCCCAACAGAGGAUUGAGCAUCA
B13: chr8:26941818:26941819:-_ENSMUSG00000031575_ENSMUST00000166078|mus_mus|FALSE|FALSE (ssRNA)
RNA: GGGAGUUCUACAGUCCGACGAUCACUAGCAGACACAGCACUGCUUUGUUUCUGGUUGUCAUAAGCAGGACCAAUAUUACUAAGAUCCUGAUCCAAAAGUCCAAACUUGGGGUAAUCUUCUUCUGGGUCUUUGCUUCCUGGGUCCAACAGAGGAUUGAGCAUCA
B14: chr1:163117127:163117128:-_ENSG00000143248_ENST00000313961|hu_mus|hu_hu_hu_mus_False|58_98 (ssRNA)
RNA: GGGAGUUCUACAGUCCGACGAUCUGCUACAAAGGAUGGAGGAAAUAUCACAGGGCAACUUUUGGAAGCCUGACCAGAUUACUACUUGAUUAGCUCCUUAUAAAAUUCAGAGCGCACAAAGCGGGGCAGAGAAUCCUUCUCCAUCAACAGAGGAUUGAGCAUCA
B15: chr18:90710673:90710674:+_ENSMUSG00000024614_ENSMUST00000025515|mus_mus|motif|central (ssRNA)
RNA: GGGAGUUCUACAGUCCGACGAUCACCUAAUAAAAAUUCUGAAAUUAGCUAAAAUGAAGGCAUCAAAAUUAACAAAUGAUCGGUAGUAAACAUUAUCACAAAAUACCCACUCUUAGACACGACUGCAUUCUGAUGAAAGAUGCGCAACAGAGGAUUGAGCAUCA

The target of this assay is T1, UNK ZnF1-3 (human, UniProt Q9C0B0 31-174).
T1 sequence: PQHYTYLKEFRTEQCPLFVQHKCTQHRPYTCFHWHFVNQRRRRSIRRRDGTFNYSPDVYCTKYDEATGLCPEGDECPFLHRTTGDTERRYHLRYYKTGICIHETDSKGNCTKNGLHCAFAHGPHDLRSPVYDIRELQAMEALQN
In words: nsRBNS (natural sequence RNA bind-n-seq); RBNS binding buffer (assumed for nsRBNS): 25 mM Tris pH 7.5, 150 mM KCl, 3 mM MgCl2, 0.01% Triton X-100, 500 ug/ml BSA, 20 U/ml SUPERase-In, 4 C; UNK is unkempt and MSI1 is Musashi-1; names of the RNAs are library labels; protein concentration not given here; high values mean tight binding.
As for B1, the binding signal is 0.572 enrichment R.

Consider B2, for which the binding signal amounted to 1.05 enrichment R.

The molecule B3 showed a binding signal of 1.55 enrichment R.

On to B4, for which the binding signal amounted to 0.952 enrichment R.

As for B5, the binding signal is 9.03 enrichment R.

Molecule B6 displayed a binding signal of 16 enrichment R.

The molecule B7 registered a binding signal of 1.75 enrichment R.

With B8, the binding signal was 7.19 enrichment R.

B9 yielded a binding signal of 16.3 enrichment R.

As to B10, the binding signal came to 0.899 enrichment R.

The molecule B11 showed a binding signal of 1.36 enrichment R.

Molecule B12 yielded a binding signal of 1.58 enrichment R.

Molecule B13 displayed a binding signal of 0.761 enrichment R.

In turn, B14 yielded a binding signal of 1.55 enrichment R.

B15: the binding signal is 1.85 enrichment R.
